A short description of assay [1]: Cell Viability - Hek293 (AID 427;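 active = compounds whose dose-response curve shows a full or clear partial loss of cell viability, called from curve shape rather than a numeric limit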;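 note: potency is the fitted concentration of half-maximal effect; cells exposed to compound for 40 hours at 37 °C before reading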). As to conditions: qHTS. The method, boiled down:
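HEK293 cells in complete medium were exposed to compound for 40 hr at 37 °C, then cellular ATP was read by CellTiter-Glo luminescence. Data were normalized to DMSO (basal) and 100 uM tamoxifen (100% inhibition), and AC50 came from Hill fits.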

The target of assay [2] is Mitogen-activated protein kinase 10 (Mus musculus) (UniProt Q61831). Description: JNK3 AlphaScreen Assay (AID 530; active = well fitted curve in either direction with a large enough effect, not every such curve was filed as active;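 note: kinase came from lysate of stimulated human HepG2 cells; signal reports phosphorylation of biotinylated GST-cJun 1-79 at Ser73 with 10 µM ATP; % is set by controls: 0 for no effect and ±100 for the full control effect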). The settings on record: JNK3 lysate, c-Jun phosphorylation; series mostly up to 57.1 µM. An outline of the steps:
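Inhibitors reduce antibody binding to phosphorylated biotin-cJun, lowering AlphaScreen luminescence. Lysates from HepG2 cells pre-activated by IL-1beta plus TNF-alpha supplied JNK3; compounds were titrated.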
(In general: In Alpha technology, singlet oxygen from a donor bead excites a nearby acceptor bead.)

The nature of assay [3]: Cell Viability - HUV-EC-C (AID 542). Note: % is set by controls: 0 for no effect and ±100 for the full control effect; nearly all actives have a fitted effect of over 35% in size. The settings on record: HUV-EC-C endothelial cell viability, qHTS; series mostly up to 92.2 µM. The method, boiled down: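 qHTS cytotoxicity: HUV-EC-C, 1000 cells/well, 5 hr settle, compound 40 hr 37 °C, CellTiter-Glo, luminescence. AC50 via Hill equation.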
In general terms: Quantitative high-throughput screening tests each substance at several concentrations.

The nature of assay [4]: Cellular Toxicity (caspase-3) HepG2 (AID 654).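 Note: cells exposed to compound for 16 hours before reading; 0% = DMSO alone and 100% = caspase signal from 100 µM tamoxifen.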 The settings on record: HepG2 caspase-3 activation, luminescence, 0% = DMSO only, 100% = tamoxifen; series mostly up to 92.2 µM. The method, boiled down:
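Cells plated 5 hr at 37 °C, compound added, incubated 16 hr at 37 °C. Caspase-Glo 3/7 reagent followed, 20 min at room temperature, then luminescence read. Activation scored as signal increase; AC50 from Hill fit.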

Assay [5] in a line: MultiTox-Fluor Cytotoxicity Assay - LYMP1-002 - Live Cells (AID 955). Note: % is set by controls: 0 for no effect and ±100 for the full control effect. As to conditions: LYMP1-002 lymphoblastoid live-cell protease fluorescence viability; series mostly up to 46.1 µM. The method, boiled down:
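Read-out is live-cell protease activity (cell-permeant GF-AFC substrate, fluorescence Ex/Em=405/510), where a decrease indicates acute toxicity. Human lymphoblastoid cells were treated 16 hours at 37 C in a concentration series, and AC50 values came from standard Hill modelling.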

A short description of assay [6]: Cell Viability - LYMP1-003 - Assay at 24 hr (AID 963).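 Note: plate controls were DMSO only for no effect and tetraoctylammonium bromide positive control for full effect.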 The settings on record: LYMP1-003 lymphoblastoid cell viability; series mostly up to 92.2 µM. An outline of the steps: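 Cells seeded at 2500/well, 5 hr at 37 C; compounds added; 24 hr at 37 C; CellTiter-Glo added, 30 min room temperature; luminescence read. Decrease in ATP taken as cytotoxicity, AC50 from Hill modelling.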

A short description of assay [7]: Cell Viability - LYMP2-005 (AID 967).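 Note: plate controls were DMSO only for no effect and 92 µM tetraoctylammonium bromide control for full effect.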 As to conditions: LYMP2-005 lymphoblastoid cell viability; series mostly up to 92.2 µM. The method, boiled down:
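CellTiter-Glo luminescence (cellular ATP) read-out; LYMP2-005 lymphoblastoid cells, 2500/well, 5 h pre-incubation, then 24 h compound exposure at 37 C in complete medium. Tetraoctylammonium bromide positive control; AC50 by standard Hill fit.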

Assay [8] can be described thus: Cell Viability - LYMP2-013 (AID 970).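 Note: 0% = DMSO only and full inhibition = tetraoctylammonium bromide control; nearly all actives have a fitted effect of over 55% in size.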 As to conditions: LYMP2-013 lymphoblastoid cells viability; series mostly up to 92.2 µM. An outline of the steps: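 qHTS; 2500 lymphoblastoid cells/well; 5 hr 37 C settle; cpd 24 hr 37 C; CellTiter-Glo, 30 min RT; luminescence. AC50 = Hill fit.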
Assay [9] can be described thus: Cell Viability - LYMP2-015 (AID 971).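 Note: 0% = DMSO only and full effect = 92 µM tetraoctylammonium bromide; nearly all actives have a fitted effect of over 55% in size.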 As to conditions: LYMP2-015 lymphoblastoid cell viability; series mostly up to 92.2 µM. An outline of the steps:
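Luminescent ATP read-out (CellTiter-Glo) served as the viability measure after lymphoblastoid cells were exposed to compounds for 24 hours at 37 C. Concentration-response data were fitted with the Hill equation to give AC50.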

Assay [10] is described as follows: Cell Viability - LYMP2-017 (AID 972). Note: % is set by controls: 0 for no effect and ±100 for the full control effect; nearly all actives have a fitted effect of over 55% in size. As to conditions: LYMP2-017 lymphoblastoid cell viability; series mostly up to 92.2 µM. The method, boiled down:
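2500 cells/well, 5 h 37 C; cpd 24 h 37 C in complete medium; CellTiter-Glo, 30 min RT; luminescence (ATP). AC50 via Hill fit, qHTS.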

Assay [11] can be described thus: Cell Viability - LYMP2-019 (AID 973).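 Note: 0% = DMSO alone and full effect = 92 µM tetraoctylammonium bromide; nearly all actives have a fitted effect of over 55% in size.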 As to conditions: LYMP2-019 lymphoblastoid cell line viability; series mostly up to 92.2 µM. The method, boiled down:
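Luminescent ATP read-out (CellTiter-Glo, 30 min room temperature) served as the viability measure after 24 hr treatment of lymphoblastoid cells at 37 C. Concentration-response data were fitted to the Hill equation for AC50.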

A short description of assay [12]: Cell Viability - LYMP2-023 (AID 975). As to conditions: LYMP2-023 lymphoblastoid cell viability; series mostly up to 92.2 µM. An outline of the steps:
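2500 cells/well, 5 hr 37 C; cpd 24 hr 37 C; CellTiter-Glo, 30 min RT; luminescence. qHTS conc-response, Hill fit -> AC50. Pos ctrl tetraoctylammonium bromide.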

The nature of assay [13]: Cell Viability - LYMP2-007 (AID 979).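 Note: cells exposed to compound for 24 h before reading; 0% = DMSO only and the negative end = 92 µM tetraoctylammonium bromide; nearly all actives have a fitted effect of over 60% in size.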 As to conditions: LYMP2-007 lymphoblastoid cell viability; series mostly up to 92.2 µM. The method, boiled down: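 Luminescent ATP signal (CellTiter-Glo) serves as the viability read-out after 24 hr compound treatment of lymphoblastoid cells in complete medium at 37 C. Concentration-response data were fitted to the Hill equation to give AC50 values.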

Assay [14] is described as follows: Cell Viability - LYMP2-024 (AID 988).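 Note: plate controls were DMSO only for no effect and 92 µM tetraoctylammonium bromide for full effect; nearly all actives have a fitted effect of over 60% in size.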 The settings on record: LYMP2-024 lymphoblastoid cell viability; series mostly up to 92.2 µM. The method, boiled down: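 Steps: seed 2500 cells/well, 5 hr 37 C; add compound, 24 hr 37 C; add CellTiter-Glo, 30 min room temperature; read luminescence. AC50 derived by Hill modelling of concentration-dependent ATP loss.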
Assay [15] concerns the target Vitamin D3 receptor (Homo sapiens) (UniProt P11473). Description: qHTS assay for small molecule agonists of vitamin D receptor signaling (AID 588543; calls by dose curve;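 note: 0% = DMSO basal and 100% = reference agonist control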). As to conditions: HEK293T VDR-UAS-bla, beta-lactamase ratio, 16 h; series mostly up to 76.8 µM. The method, boiled down:
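GeneBLAzer VDR-UAS-bla HEK293T cells in 2% charcoal-stripped FBS medium were dosed with compound titrations for 16 h at 37 °C; CCF4 β-lactamase readout (405 nm ex, 460/530 nm em). EC50 and efficacy from Hill fits, normalized to 50 nM calcitriol (100%) and DMSO (0%).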

For assay [16], the target named is Thyroid hormone receptor beta (Homo sapiens) (UniProt P10828). Description: qHTS assay for small molecule agonists of thyroid hormone receptor beta signaling (AID 588545; calls by dose curve;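 note: 0% = DMSO only and 100% = 10 nM T3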). As to conditions: TR-UAS-bla GripTite HEK 293, beta-lactamase ratio, agonist mode, 18 h; series mostly up to 76.7 µM. The method, boiled down:
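Efficacy and EC50 values derive from Hill fits of qHTS titration data, normalized to 10 nM T3 and DMSO-only wells. HEK 293 reporter cells were stimulated for 18 hrs at 37 C, with beta-lactamase activity measured by CCF4 fluorescence.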

The nature of assay [17]: qHTS assay for small molecule antagonists of retinoid X receptor alpha signaling (AID 588546).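 Note: cells stimulated with 9-cis-retinoic acid as agonist; % is set by controls: 0 for no effect and ±100 for the full control effect.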 As to conditions: HEK293T RXRa-UAS-bla, beta-lactamase ratio, antagonist mode; measured here: W530 green channel, cytotoxicity proxy. An outline of the steps: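 Beta-lactamase reporter inhibition, read as CCF4 fluorescence ratio (ex 405, em 460/530 nm) after 2 h at RT. HEK293T UAS-bla cells, 2500/well, were stimulated with 9-cis-RA at 500 or 100 nM final alongside test compound for 18 h at 37 C.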

A short description of assay [18]: qHTS assay for small molecule activators of the p53 signaling pathway (AID 651743; active = well fitted activation curve with a large enough effect in the signal ratio, not every such curve was filed as active; the % refers to the signal ratio; note: % of control where 0% means no effect). As to conditions: HCT-116 p53RE-bla, beta-lactamase FRET ratio, 16 h; activation: stronger effect = higher value. An outline of the steps:
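Cell-based beta-lactamase reporter (p53 response elements, HCT-116 background). After a 5-hour preincubation, cells received compound for 16 hours at 37 C; substrate development ran 2 hours at room temperature.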

Assay [19] in a line: Cellular Toxicity (caspase-3) BJ (AID 658).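 Note: 0% = DMSO basal and 100% = 10 µM staurosporine.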 As to conditions: BJ fibroblasts, luminescence, normalized: DMSO 0%, staurosporine 100%; series mostly up to 91.7 µM. An outline of the steps:
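Luminescent aminoluciferin-substrate cleavage reports caspase 3/7 activity in normal human BJ fibroblasts after 16 hr compound exposure at 37 °C. Normalized to DMSO (basal) and 10 uM staurosporine (100%); AC50 from Hill fit of concentration-response.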

Assay [20] is described as follows: MultiTox-Fluor Cytotoxicity Assay - LYMP1-003 - Dead Cells (AID 961).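 Note: 0% = DMSO and 100% = tetraoctylammonium bromide; nearly all actives have a fitted effect of over 70% in size.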 The settings on record: LYMP1-003 lymphoblastoid cells, dead-cell protease fluorescence; series mostly up to 92.2 µM. An outline of the steps:
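LYMP1-003 human lymphoblastoid cells (2500/well) exposed to compound 16 h at 37 C in complete medium; dead-cell protease read with bis-AAF-R110 fluorescence (Ex/Em 485/520) after 60 min at room temperature. Normalized to DMSO and 15 uM tetraoctylammonium bromide; AC50 from Hill fit.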

Values joined by “and” are separate entries in the source; they are usually repeats but may differ in a detail not shown here. Identical values can stand only once. Records with an inconclusive call do not appear. Active and inactive are the calls of the source. Unless noted, calls come from the whole dose curve; as a rule, active = well fitted curve in the direction sought with a large enough effect; inconclusive = small, poorly fitted or top-dose-only effect, or another doubt; inactive = no such curve, though single readings can be large; an effect the other way counts as inactive or inconclusive.

Chain of Vitamin D3 receptor (Homo sapiens) (P11473 whole entry, looked up): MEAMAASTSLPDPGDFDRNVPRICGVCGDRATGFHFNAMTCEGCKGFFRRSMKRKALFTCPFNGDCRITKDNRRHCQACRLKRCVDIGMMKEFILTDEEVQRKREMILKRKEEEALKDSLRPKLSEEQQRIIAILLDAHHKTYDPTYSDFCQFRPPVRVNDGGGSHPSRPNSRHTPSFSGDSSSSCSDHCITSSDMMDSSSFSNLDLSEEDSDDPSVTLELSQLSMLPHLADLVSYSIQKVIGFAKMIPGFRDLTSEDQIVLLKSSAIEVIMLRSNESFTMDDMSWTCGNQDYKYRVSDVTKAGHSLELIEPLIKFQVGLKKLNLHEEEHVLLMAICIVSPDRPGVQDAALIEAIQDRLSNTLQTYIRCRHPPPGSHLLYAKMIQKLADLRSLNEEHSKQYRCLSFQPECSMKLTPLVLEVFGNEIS
Chain of Thyroid hormone receptor beta (Homo sapiens) (P10828 whole entry, looked up): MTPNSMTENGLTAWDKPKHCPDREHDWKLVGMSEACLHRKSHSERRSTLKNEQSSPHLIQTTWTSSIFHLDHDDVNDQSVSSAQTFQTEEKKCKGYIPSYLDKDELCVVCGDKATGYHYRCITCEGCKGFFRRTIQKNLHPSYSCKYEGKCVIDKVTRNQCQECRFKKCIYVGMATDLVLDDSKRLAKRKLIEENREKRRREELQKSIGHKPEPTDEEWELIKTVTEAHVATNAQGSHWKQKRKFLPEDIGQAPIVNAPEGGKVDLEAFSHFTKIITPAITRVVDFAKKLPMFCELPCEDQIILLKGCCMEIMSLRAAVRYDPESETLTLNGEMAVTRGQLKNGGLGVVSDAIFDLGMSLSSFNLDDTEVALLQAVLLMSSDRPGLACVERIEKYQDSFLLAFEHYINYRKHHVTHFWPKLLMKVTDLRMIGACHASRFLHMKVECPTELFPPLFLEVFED

With `COC(C)(C)C`, the Potency in assay [1] was > 92 µM (inactive). In addition, the Potency entry in assay [2], in [3], in [7], in assay [8], in assay [9] and in assay [10] was “inactive” throughout. The Potency entry in assay [11], in assay [12], in [13], in [14] and in [16] was “inactive” throughout. Further, the outcome in [4], in [5], in assay [6] and in assay [15] was inactive. The max response in [17] was -12.9%. The activation in assay [18] was -2.31% (inactive).
For `Cc1cc(Cl)ccc1O`, in assay [1], the Potency is > 92 µM (inactive). In addition, the Potency result in assay [2], in [3], in assay [20], in [7], in assay [8] and in assay [9] was “inactive” each time. In addition, the Potency entry in assay [10], in [11], in assay [12], in assay [13], in assay [14] and in [16] was “inactive” in each case. The compound was classed as inactive in [4], in assay [19], in assay [5] and in assay [15]. For the same compound, the max response in assay [17] is -5.47%. Moreover, the activation in assay [18] was -0.272% (inactive).
As to `ClC(Cl)C(Cl)Cl`, the Potency in assay [1] is > 92 µM (inactive). Also, the Potency entry in [2], in assay [3], in assay [7], in assay [8], in [9] and in [10] was “inactive” each time. Moreover, the Potency entry in assay [11], in [12], in assay [13], in [14] and in assay [16] was “inactive” throughout. In addition, the result in assay [4], in assay [5], in assay [6] and in [15] was inactive. Moreover, the max response in [17] is -2.39%. In assay [18], the activation was -4.56% (inactive).
For `Nc1ccc([N+](=O)[O-])cc1N`, the Potency in assay [1] is > 92 µM (inactive). The Potency entry in assay [2], in assay [3], in assay [20], in assay [7], in [8] and in assay [9] was “inactive” throughout. Besides, the Potency entry in assay [10], in assay [11], in assay [12], in assay [13], in [14] and in assay [16] was “inactive” each time. Besides, the outcome in assay [4], in assay [19], in [5], in assay [6] and in [15] was inactive. The max response in [17] was 7.14% and -1.85%. The activation in [18] was -2.47% (inactive).
As to `Nc1ccc(-c2ccccc2)cc1`, the Potency in assay [1] was > 92 µM (inactive). In addition, the Potency result in assay [2], in [3], in assay [20], in [7], in assay [8] and in assay [9] was “inactive” in each case. The Potency result in assay [10], in [11], in assay [12], in assay [13], in assay [14] and in assay [16] was “inactive” in each case. In addition, the result in [4], in [19], in assay [5], in [6] and in [15] was inactive. Moreover, in [17], the max response was -4.26%. The activation in assay [18] is -1.6% (inactive).
In the case of `C/C=C/CC#N`, the Potency in [1] was > 92 µM (inactive). Also, the Potency entry in [2], in assay [3], in [20], in assay [7], in assay [8] and in [9] was “inactive” in each case. For the same compound, the Potency result in [10], in [11], in assay [12], in assay [13], in [14] and in assay [16] was “inactive” each time. The call in assay [19] and in assay [5] was inactive. Further, the max response in assay [17] was determined as 5.46%. Moreover, in [18], the activation was -0.715% (inactive).
